Screening data (PubChem BioAssay)
Shown are actives, neighbours in structure and some others; about 22% of the full set was active somewhere.
LmPK inhibitor: LmPK (Leishmania mexicana) enzyme inhibition; Potency, µM (titrated, usually from 57.5 µM), most hits filed as inhibitors; Q27686; 0.37% of 290,000 active; purified LmPK, Kinase-Glo ATP luminescence, 1 h
Target sequence (Q27686 whole entry, looked up): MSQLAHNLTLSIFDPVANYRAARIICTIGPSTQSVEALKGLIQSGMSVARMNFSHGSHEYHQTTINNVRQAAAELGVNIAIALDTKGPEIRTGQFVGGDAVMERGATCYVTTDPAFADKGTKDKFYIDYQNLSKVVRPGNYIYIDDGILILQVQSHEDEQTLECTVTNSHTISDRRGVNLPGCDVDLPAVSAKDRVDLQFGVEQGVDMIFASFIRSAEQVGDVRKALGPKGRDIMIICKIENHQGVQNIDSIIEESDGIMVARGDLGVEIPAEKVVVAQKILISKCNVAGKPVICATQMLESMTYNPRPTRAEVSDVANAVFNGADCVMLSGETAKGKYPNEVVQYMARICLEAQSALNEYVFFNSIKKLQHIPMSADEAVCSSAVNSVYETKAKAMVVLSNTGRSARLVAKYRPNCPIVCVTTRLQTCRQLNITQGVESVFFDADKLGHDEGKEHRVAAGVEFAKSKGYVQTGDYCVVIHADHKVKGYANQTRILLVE
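Purified LmPK (0.1 nM) converted ADP (0.1 mM) to ATP with PEP (0.5 mM) in imidazole buffer pH 7.2 with KCl and MgCl2, 1 h at room temperature. ATP was read by Kinase-Glo luminescence; data normalized to uninhibited and no-enzyme controls.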
Shiga toxin inh: blocks Shiga toxin action in Vero cells | inhibition, % at 38.7 µM | Vero cells, Shiga toxin protein synthesis inhibition reporter | 9.2% of 290,000 active | AID 2315; in the data active means inhibition mostly above about 28%, no sharp cut-off; inactive means mostly below about 43%
Pf growth 96h: P. falciparum growth inhibition at 96 hours. P. falciparum luciferase reporter growth, 96 h. Potency, µM (doses to about 28.7 µM), usual class: inhibitors. 6.9% of 320,000 active. AID 504834
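Cell-based qHTS: luciferase-tagged P. falciparum in erythrocytes (2% hematocrit, 0.05% parasitemia final) incubated with compounds for 96 hours, 37 C, 5% CO2; luciferase detection reagent then added and luminescence measured.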
Cycloheximide cs: counter-screen hit for Shiga toxin inhibitors, cycloheximide; AID 2314; 12% of 300,000 active; cell reporter, cycloheximide protein synthesis inhibition counterscreen; max response, %; in the data active means max response mostly above about 13%, no sharp cut-off; inactive means mostly below about 14%; further: read at 38.3 µM for the half of the compounds with a filed dose
Pf growth 48h: inhibits P. falciparum growth in the first generation, 48 h | Potency, µM (titrated, usually from 28.7 µM), usual class: inhibitors | AID 504832 | 5.9% of 310,000 active | P. falciparum luciferase growth in erythrocytes, 48 h
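In quantitative HTS format, infected erythrocytes bearing luciferase-reporter parasites were treated for a single generation at 37 C. Luminescence after adding detection reagent served as the growth measure.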
Large screens that a line does not name were inactive. Unless noted, the call rests on the fitted dose curve; in most records, active means well fitted inhibition curve with a large enough effect; inconclusive means small, poorly fitted or top-dose-only effect, or another doubt; inactive means no such curve, though single readings can be large or run the other way.

CCOC(=O)C1=C(CSCc2ccccc2)NC(=O)NC1c1cc(C)ccc1C (centres undefined)	Pf growth 48h 13µM (no result: Pf growth 96h)
CS(=O)(=O)N1CCc2cc(C(=O)Nc3ccc(O)cc3)ccc21	Pf growth 96h inconclusive
O=C(/C=C/c1ccc2c(c1)OCO2)NCc1ccncc1	none
CCOCCCNC(=O)c1ccc(/C=C2\Oc3ccccc3N(C)C2=O)cc1	Pf growth 48h inconclusive
O=C(NCc1cccc2[nH]ccc12)C1CCC(=O)N(CCc2ccccc2)C1 (centres undefined)	Pf growth 96h inconclusive
Cc1ccc(CNC(=O)CSc2nnc3c(n2)[nH]c2ccccc23)cc1	none
O=C(COC(=O)c1cccc2c1C(=O)c1ccccc1C2=O)NC1CCCCC1	Pf growth 96h inconclusive, Pf growth 48h inconclusive
COC(=O)[C@@H](Cc1c[nH]c2ccccc12)NC(=O)CCC(=O)c1ccc(F)cc1	Pf growth 96h inconclusive, Pf growth 48h inconclusive
CCOC(=O)c1[nH]ncc1CN1CCc2ccc(NC(=O)C3CCCO3)cc2C1 (centres undefined)	none
O=C(c1ccc(F)cc1)C1CCN(C(=S)Nc2ccc(F)cc2)CC1	Pf growth 96h inconclusive
CN(C)CCCNc1nc(-c2ccc(Cl)cc2)nc2ccccc12	Pf growth 48h 10.4µM
Cc1cccc(-c2nc3c(c(=O)c4ccccc4n3C)c(=O)n2-c2ccccc2)c1	Pf growth 96h 1.65µM, Pf growth 48h 1.65µM
Cc1sc(NC(=O)C2CCCO2)c(C#N)c1C (centres undefined)	Cycloheximide cs 15 (no result: Pf growth 96h)
Oc1ccccc1/C=N/Nc1cc(N2CCCC2)nc(N2CCCC2)n1	Cycloheximide cs 12, Pf growth 48h 2.1µM
COc1ccc(C(CNC(=O)COc2cccc(C)c2)N2CCCC2)cc1 (centres undefined)	Pf growth 96h 13µM, Pf growth 48h inconclusive (no result: LmPK inhibitor, Shiga toxin inh, Cycloheximide cs)
O=C(N/N=C/c1ccoc1)c1cccc([N+](=O)[O-])c1	none
O=C(COc1ccc(N2CC(C(=O)O)CC2=O)cc1)Nc1cccc(C(F)(F)F)c1 (centres undefined)	none
Cn1c(=O)c(-c2ccccc2)c(O)c2ccccc21	none
CCOC(=O)c1c(C)oc2c1c1c(c3ccccc32)OCN(Cc2cccnc2)C1	Shiga toxin inh 131, Pf growth 96h inconclusive, Cycloheximide cs 77, Pf growth 48h inconclusive
C=CCn1c(Cc2ccccc2)n[nH]c1=S	none
CC(C)NC(=O)c1onc(CSc2ccc(Cl)cc2)c1C(=O)NC(C)C	Pf growth 96h 3.29µM, Pf growth 48h 5.22µM
O=C(NC(=S)Nc1ncccn1)c1ccc(F)cc1	Shiga toxin inh 70, Cycloheximide cs 49
O=C(NCCN1CCOCC1)c1ccc(Cl)cc1	none
COc1ccc(/C=C2\SC(=O)N(CCCC(=O)Nc3ccc(C(=O)O)cc3)C2=O)cc1OC	none
Cc1noc(C)c1COc1ccc(C(=O)OCC(=O)N2CC(=O)Nc3ccccc32)cc1	Pf growth 96h inconclusive, Pf growth 48h 4.7µM
COc1cccc(CN2C(=O)C3(C(C#N)=C(N)OC4=C3C(=O)CCC4)c3ccccc32)c1 (centres undefined)	Pf growth 48h 4.1µM
CCOc1ccc(-c2noc(CCC(=O)O)n2)cc1	Pf growth 96h 11.7µM (no result: Pf growth 48h)
CN(C)CCSc1nc(-c2ccccc2)nc2c1CCC2	Pf growth 96h inconclusive
COc1ccc(NC(=O)c2cnn(-c3ccccc3)c2C)cc1OC	Shiga toxin inh 80, Cycloheximide cs 39
O=[N+]([O-])c1cc(C2Nc3cccc4cccc(c34)N2)ccc1Cl	Pf growth 48h 2.94µM
COCCNC(=O)/C(C#N)=C/c1c(N2CCN(c3ccccc3)CC2)nc2c(C)cccn2c1=O	Pf growth 96h inconclusive, Pf growth 48h 13µM
CCn1c(SCC(=O)N2CCCCCC2)nc2c(c1=O)SCC2	Pf growth 96h 5.86µM
Cc1nc(-c2ccc([N+](=O)[O-])cc2)sc1C(=O)O	LmPK inhibitor 16µM, Cycloheximide cs 20
c1cc(-c2nc3cc(Cc4ccc5oc(-c6ccncc6)nc5c4)ccc3o2)ccn1	none
CCOC(=O)c1ccc2c(c1)nc(COc1ccc(OC)cc1)n2CC	Pf growth 96h 9.3µM (no result: Pf growth 48h)
CCS(=O)(=O)n1nc(-c2ccc(C)cc2)nc1N	Cycloheximide cs 9.4 (no result: Pf growth 96h)
COc1ccc(Nc2nc(N)nc(C(F)(F)F)n2)c(OC)c1	Pf growth 96h inconclusive, Cycloheximide cs 25
O=C(O)CN=CC1=C(O)CC(c2ccccc2)CC1=O (centres undefined)	Pf growth 96h inconclusive
O=C(NCCc1cccc(Cl)c1)c1cccc([N+](=O)[O-])c1	Cycloheximide cs 22
Cc1ccc(S(=O)(=O)Nc2cccc(C(=O)NCC(C)(C)N3CCOCC3)c2)cc1F	Pf growth 96h inconclusive (no result: LmPK inhibitor, Shiga toxin inh, Cycloheximide cs)
Nc1ncnc2c1nc(N1CCCCC1)n2[C@@H]1O[C@@H]2COP(=O)(O)O[C@H]2[C@H]1O	none (no result: LmPK inhibitor, Pf growth 96h, Pf growth 48h)
COc1ccc(CC(=O)Nc2ccc3c(c2)OCO3)cc1S(=O)(=O)N1CCOCC1	none
O=c1cc(-c2ccc(O)cc2)oc2cc(OC3OC(CO)C(O)C(O)C3O)c(C3OC(CO)C(O)C(O)C3O)c(O)c12 (centres undefined)	none (no result: LmPK inhibitor, Pf growth 96h, Pf growth 48h)
COc1ccc(S(=O)(=O)N2CC(O)CC2C(=O)OCc2nc3sc(C)c(C)c3c(=O)[nH]2)cc1 (centres undefined)	none
N#CC12CCCCC1CC1CCCCC1(C#N)N2Cc1ccccn1 (centres undefined)	Pf growth 96h 9.28µM, Pf growth 48h inconclusive
COC(=O)[C@H]1[C@@H](C)N(Cc2ccccc2)C(=O)N[C@H]1c1cccc(C(F)(F)F)c1	none (no result: Shiga toxin inh, Pf growth 96h, Cycloheximide cs, Pf growth 48h)
O=c1c2c3c(sc2nc2n1CCCCC2)C(O)CCC3 (centres undefined)	Shiga toxin inh 69.6, Pf growth 96h inconclusive, Cycloheximide cs 55.5
CN1CCN(C(=O)c2cc(COc3c(F)cccc3F)on2)CC1c1ccccc1 (centres undefined)	Pf growth 96h 4.1µM
CC1CCC(NC(=O)CCCn2sc3ccccc3c2=O)CC1 (centres undefined)	Cycloheximide cs 22
CCCc1cc(=O)oc2c(CN3CCN(C)CC3)c(O)ccc12	none
CC(=O)Nc1ccc(CN2CCN(C3CCCC3)C(CCO)C2)cc1 (centres undefined)	Pf growth 96h 8.28µM
CCC(OC(=O)c1ccco1)C(=O)NCc1ccc2c(c1)OCO2 (centres undefined)	none
CCOc1ccc2nc(NC(=S)NCc3ccccc3)sc2c1	Pf growth 96h 4.1µM (no result: Pf growth 48h)
COc1ccc(Cl)cc1-c1ccc(C(=O)O)s1	none (no result: LmPK inhibitor, Pf growth 96h, Pf growth 48h)
COc1ccc2nc3c(cc2c1)c(NC(=O)c1cccs1)nn3CC(C)C	Shiga toxin inh 88, Cycloheximide cs 19, Pf growth 48h inconclusive
CC(=O)C1=C(C)OC(N)=C(C#N)C1c1cc2cc(C)c(C)cc2nc1Cl (centres undefined)	Shiga toxin inh active, Cycloheximide cs 31
COC(=O)Sc1nnc(-c2ccc(Br)cc2)o1	none (no result: Pf growth 96h)
Fc1ccccc1-c1cc2ccccc2cn1	Pf growth 96h inconclusive (no result: LmPK inhibitor, Shiga toxin inh, Cycloheximide cs)
